Measured values reported in the supplement of paper PMC11417369.
± gives the standard deviation of the averaged measurements. The full ranking holds about 25,000 sequences; the median of “ln(normalized median fluorescence intensity)” is about 8.6, and the highest 2% start at about 10. For the sample, the highest values were picked, then their nearest neighbours and some sequences at random.

Tested on: PfAP2-EXP AP2 domain (GST-tagged)
Assay: gcPBM binding intensity (ln(normalized median fluorescence intensity)); higher = stronger DNA binding
In short: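 An Agilent 4 × 180k array of primer-extended double-stranded 36-bp intergenic genomic probes, with negative controls, was incubated for 1 h with GST-tagged P. falciparum DNA-binding domains expressed in E. coli. Alexa488 anti-GST antibody detected bound protein, scanned at 488 nm. Binding intensity is the highest Masliner-normalised natural-log median intensity across replicate spots of either probe orientation.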

Sequence	gcPBM binding intensity (ln)
TTCTCATCCTTACATACACACACATATATATATATA [CACACA_site7914]	10.3 ± 0.11
ATATACACATTAATAACACACAATATGATAACAAAT [CACACA_site7670]	8.79 ± 0.33
AAATTAATATAAATATGTACATAAATAATAAAATAT [XGTACX_site6131]	8.71 ± 0.5
AAAAAAAATACATACATACACACATATATATATATA [CACACA_site912]	9.98 ± 0.38
ATATATGGAAAGAGTAGTACTATTATAGGGGTGTTA [XGTACX_site6785]	8.95 ± 0.64
AAAAAAAAAAAACACACACACATATATATATATATA [CACACA_site732]	10.2 ± 0.38
AAATAAAAATTACAAGCATGCATTTTCCTATTTGCA [TGCATGCA_site861]	8.56 ± 0.46
AAATTTTAATTAGGAACACACATATATATATATATA [CACACA_site5673]	10.2 ± 0.24
CATACACCCATACATACACACATACATACACCCATA [CACACA_site5124]	8.67 ± 0.47
TTATTCTTTAACTAAAATTATATATATATATTATAC [CACACA_negctrl_site1597]	8.38 ± 0.34
AGCCTCGGGGTCATATATATATATATATATATATAT [CACACA_negctrl_site512]	10.2 ± 0.53
AAATGTTGAAATGATACACACATATATATATATATA [CACACA_site2517]	10.3 ± 0.32
AATATTTTATTTTTTCTCATTAAAAATTTTTTTTTT [CACACA_negctrl_site364]	8.46 ± 0.45
TATTATATATTAAATGCATGTAAAAATAATATTAAA [TGCATGCA_site643]	9.24 ± 0.44
TACAGATATAAACACACACACATATATATATATATA [CACACA_site4846]	10.2 ± 0.48
TAAAAAATTTTATATTCACACACATATATATATATA [CACACA_site8109]	10.1 ± 0.31
AACTTACTTGGACATACACACATATAGATTTATATA [CACACA_site7412]	8.84 ± 0.3
AGGAAAAAAGAAAAAACACACATAAATATATATATA [CACACA_site3085]	9.64 ± 0.23
AAAGTGGCCATATATTTTTTTTTTTTTTTCCTTATT [CACACA_negctrl_site485]	8.11 ± 0.53
TATACATATTATATATGTACACATATTATATGTATA [XGTACX_site5851]	8.27 ± 0.15
TATATAAATATATATACACACAAAAAAAAAAAAAAA [CACACA_site1406]	8.36 ± 0.52
AAAATTATATATTATAGTACATAAAATTTTGATATA [XGTACX_site994]	8.39 ± 0.35

Sequence	gcPBM binding intensity (ln)
TTATTTTCCCTTTGTGCATGCAGTTTACTTTTTGTG [TGCATGCA_site993]	10.4 ± 0.64
AAACAAAAAAAATAAGCACACATATATATATATATA [CACACA_site8173]	10.1 ± 0.26
TGTTCTAATTTTAATTGTACATATATACATATATAT [XGTACX_site7290]	8.46 ± 0.35
TTAATATAGATATAACCACACACATACATCTAATTC [CACACA_site8519]	8.65 ± 0.46
TTAGATATAATATATACACACCAACGAACGAAGAAA [CACACA_site4763]	9.12 ± 0.54
ATGCAATAATAATATTGTACGCATATATTTTTTACT [XGTACX_site3384]	8.41 ± 0.3
AATATAAGAATATATACACACATAAATACATACATA [CACACA_site4128]	8.6 ± 0.31
ACAAAAGGGGAATACACACACATATATATATATATA [CACACA_site2215]	10.2 ± 0.52
ATATATATATAGTGCACACATATAAAATATATATAA [CACACA_site2745]	9.9 ± 0.071
AAAATACAATTTCTAGCACACAAAATATTATTATAA [CACACA_site9056]	8.34 ± 0.37
AATTAAAAAATTATCACACATATATATATATATATA [CACACA_site5789]	10.3 ± 0.52
ATTTGTTCATTTGGTTGTACATAATTTATTTTTATA [XGTACX_site785]	8.75 ± 0.33
AAAAATAAAAAAAGCACACACATATAAATAAATATA [CACACA_site6968]	8.69 ± 0.6
AGAATAATAAAATGGGTGCAATAGTTTTTTTTTTTT [GTGCAC_site9823]	8.59 ± 0.13
TATCAAAATTGTAATTGTACTTGTAAGTGGATATAT [XGTACX_site5949]	8.68 ± 0.3
ATATATATATATATATGTACGTATTCATAAACAACA [XGTACX_site4282]	10.2 ± 0.6
AAAAAAAATATACATACATGCATACATAAGTTTCTA [TGCATGCA_site998]	8.49 ± 0.24
ATTCTAAATAAATGTACACACAAAAATAAATGTATA [CACACA_site1732]	8.61 ± 0.31
TATAAAATAAATAACAAAAAAAATAAAATAAAAATA [TGCATGCA_negctrl_site297]	8.47 ± 0.47
AAAAAAAAAATATACACACACACATACACATAAATA [CACACA_site3808]	8.79 ± 0.53
ATATATATATATATAACACACGTGTATTTATCTGTA [CACACA_site5922]	9.99 ± 0.34
TTGTTTAACTTGTTAAATATAATGTATCTGTGGATA [GTGCAC_negctrl_site108]	8.12 ± 0.4

Sequence	gcPBM binding intensity (ln)
AATTATATACATAAGTGTACATAATATATAAACATA [XGTACX_site793]	8.31 ± 0.28
TTTTTATTTATATATATATATATATATTATATATAA [CACACA_negctrl_site1654]	8.34 ± 0.36
ATATATATATATACATGTACATATATACATTATATT [XGTACX_site936]	9.99 ± 0.45
AAAAAACACGGACACACACACATATACATACATACA [CACACA_site5470]	9.07 ± 0.3
TAATTGTACACATGCACACACAAATATTATAGATGT [CACACA_site6528]	8.99 ± 0.37
TGTTGTTACAGATATACACACATATATATATTATAT [CACACA_site5342]	8.55 ± 0.41
TATGTATCAAATAAATGTACATATATATATATATAT [XGTACX_site2189]	10.1 ± 0.49
ATACGATTGAAACATTGTACATGAATATAAAAAAAT [XGTACX_site5704]	8.88 ± 0.47
TATAAAAGGAAACACACACACATATATATATATATA [CACACA_site939]	10.2 ± 0.4
TTCTAGAAAACTGATCGTACAAATAAATATAGACAC [XGTACX_site2808]	8.88 ± 0.28
ATATATATATATATATATATAATTTTTTTTGTTTTT [TGCATGCA_negctrl_site453]	10.3 ± 0.3
ACATATTATATATGTGTGCACATATATATATATTTA [GTGCAC_site9591]	8.47 ± 0.13
AAAAAAAAAATATGTACACACATATAAAATACATAA [CACACA_site6869]	8.56 ± 0.3
ATTTTATTTTTTGAGTGTACTAGTTCAACAACTCCG [XGTACX_site8600]	8.72 ± 0.52
ATTTTTAAATACAGTACACACATGGGTTTAAATTAT [CACACA_site2884]	8.63 ± 0.38
TGTTTTTAAATTTAAATCAAAAAATAAAATAAAATA [GTGCAC_negctrl_site355]	8.34 ± 0.48
AAATTTGAAGAATATTGTACGCATAATAATTAAATA [XGTACX_site4300]	8.82 ± 0.41
TTTTTATATTCCCCCAGTACATATATAATAGTAGTA [XGTACX_site7927]	10 ± 0.3
ATTTTATTTTCATATGAACACACATATATATATTAT [CACACA_site8741]	9.15 ± 0.47
TATTTTTAAATATAAAGTACTTATATTAACTACGAA [XGTACX_site1524]	8.27 ± 0.29
TTTATATTTATATATACACACATATACATCCTATTT [CACACA_site3079]	8.54 ± 0.31
AATATATTTTAATACACACACACATATATATATATA [CACACA_site5969]	10.3 ± 0.34
